Several values for one entry are separate records, joined by “and”; a condition that tells them apart may be missing. Equal entries are not always repeated. Results filed as inconclusive are left out. Activity calls are given as the source filed them.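 How the source made its calls, unless noted: active means at least 20% inhibition of 6-phosphogluconate dehydrogenase activity; inactive means the rest.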
What was measured:
[1] = P. berghei load reduction in hepatocytes – cell-based, HepG2, luciferase luminescence, HepG2 viability, primary screen (AID 624349; in the data active means parasite load remaining mostly below about 12%, no sharp cut-off; inactive means mostly above about 10%;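 further: 100% = mean of DMSO negative control wells on the same plate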); details: P. berghei liver stage in HepG2, luciferase luminescence, concentration not given here; parasite load remaining: stronger effect = lower value; viability: measured here: HepG2 viability without parasites
[2] = target: 6-phosphogluconate dehydrogenase, decarboxylating (Homo sapiens) (UniProt P52209); assay: inhibition of human phosphogluconate dehydrogenase – biochemical, recombinant enzyme, NADPH absorbance, primary screen (AID 1159550); details: recombinant 6PGD, NADPH absorbance 341 nm; at 10 µM; stronger effect = higher value
6-phosphogluconate dehydrogenase, decarboxylating (Homo sapiens), sequence (P52209 whole entry, looked up): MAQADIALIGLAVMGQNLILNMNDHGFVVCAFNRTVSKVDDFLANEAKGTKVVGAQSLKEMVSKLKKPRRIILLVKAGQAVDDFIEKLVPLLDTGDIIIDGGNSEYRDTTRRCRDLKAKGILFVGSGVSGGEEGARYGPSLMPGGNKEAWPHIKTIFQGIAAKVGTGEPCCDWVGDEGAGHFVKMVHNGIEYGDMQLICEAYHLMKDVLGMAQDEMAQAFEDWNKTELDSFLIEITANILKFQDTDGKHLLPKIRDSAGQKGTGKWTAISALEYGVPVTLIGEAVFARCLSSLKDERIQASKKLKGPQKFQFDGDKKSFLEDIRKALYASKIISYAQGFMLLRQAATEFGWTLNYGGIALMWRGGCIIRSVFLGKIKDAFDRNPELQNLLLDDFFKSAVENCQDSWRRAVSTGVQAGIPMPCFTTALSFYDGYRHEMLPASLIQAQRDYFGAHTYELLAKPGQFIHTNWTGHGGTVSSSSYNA

[3] = viability loss with induced miR-34 in A549 – imaging, A549 dox-inducible miR-34, nuclei and caspase counts, primary screen (AID 1347080;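 active means compounds whose cell count with miR-34 switched on is under 0.7 times the count with it off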); details: A549 miR-34 inducible, Hoechst nuclei count, 48 h
[4] = MELAS cybrid and Rieske KO viability enhancers – cell-based, MELAS cybrids, Rieske KO mouse fibroblasts, CellTiter-Glo, primary screen (AID 1508586;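 active means mean z-score across replicates of 1.96 or higher in either the MELAS or the Rieske mutant cell line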;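 further: z relative to plate mean and SD of compound and empty wells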); details: low glucose
[5] = galactose survival enhancers in mitochondrial complex I cybrids – cell-based, galactose medium, ATP luminescence, primary screen (AID 1645843;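 active means z-score of at least 1.8 in each of two replicates, scored against plate mean and spread of sample wells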;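 further: positive z means more ATP and so rescue of galactose-driven cybrid death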); details: complex I mutant cybrid cells, 72 h, stronger effect = higher value
[6] = target: NAD(+) hydrolase SARM1 (Homo sapiens) (UniProt Q6SZW1); assay: blocking NAD cleavage by SARM1 SAM-TIR – cell lysate, NAD-Glo luminescence (AID 1508614;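 active means compound whose remaining NAD level is above about 45 nM, limit read from the data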); details: SAM-TIR HEK293T lysate NADase, at 1 µM, stronger effect = higher value
NAD(+) hydrolase SARM1 (Homo sapiens), sequence (Q6SZW1 whole entry, looked up, the tested form may be a part): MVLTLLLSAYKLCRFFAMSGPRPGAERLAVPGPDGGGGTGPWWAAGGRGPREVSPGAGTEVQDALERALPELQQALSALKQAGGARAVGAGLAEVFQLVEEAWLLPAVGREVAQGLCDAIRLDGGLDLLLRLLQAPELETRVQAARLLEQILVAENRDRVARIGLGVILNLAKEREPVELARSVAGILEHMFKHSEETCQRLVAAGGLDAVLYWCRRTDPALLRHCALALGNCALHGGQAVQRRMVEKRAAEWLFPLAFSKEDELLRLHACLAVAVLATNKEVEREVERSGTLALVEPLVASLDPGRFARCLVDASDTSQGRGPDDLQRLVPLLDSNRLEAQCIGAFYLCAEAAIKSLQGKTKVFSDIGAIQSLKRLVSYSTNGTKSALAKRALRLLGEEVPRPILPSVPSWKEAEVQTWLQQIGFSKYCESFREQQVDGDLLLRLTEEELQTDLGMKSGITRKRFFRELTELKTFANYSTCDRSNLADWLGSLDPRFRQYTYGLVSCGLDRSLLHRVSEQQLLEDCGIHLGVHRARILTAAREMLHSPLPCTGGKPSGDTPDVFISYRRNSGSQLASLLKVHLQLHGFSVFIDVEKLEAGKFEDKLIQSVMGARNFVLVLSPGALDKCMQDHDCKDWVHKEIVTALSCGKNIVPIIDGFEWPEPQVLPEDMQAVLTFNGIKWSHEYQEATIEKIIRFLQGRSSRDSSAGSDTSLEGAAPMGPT

[7] = target: Mitogen-activated protein kinase 7 (Homo sapiens) (UniProt Q13164); assay: Gal4-ERK5 driven luciferase induction – cell-based, HTS, primary screen (AID 1508626;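 active means luciferase signal above three times the same-plate solvent-only control wells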;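 further: luciferase driven by Gal4-ERK5 fusion binding five Gal4 sites before minimal TATA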); details: HeLa Gal4-ERK5 transactivation, 18 h, at 5 µM, stronger effect = higher value
Mitogen-activated protein kinase 7 (Homo sapiens), sequence (Q13164 whole entry, looked up, the tested form may be a part): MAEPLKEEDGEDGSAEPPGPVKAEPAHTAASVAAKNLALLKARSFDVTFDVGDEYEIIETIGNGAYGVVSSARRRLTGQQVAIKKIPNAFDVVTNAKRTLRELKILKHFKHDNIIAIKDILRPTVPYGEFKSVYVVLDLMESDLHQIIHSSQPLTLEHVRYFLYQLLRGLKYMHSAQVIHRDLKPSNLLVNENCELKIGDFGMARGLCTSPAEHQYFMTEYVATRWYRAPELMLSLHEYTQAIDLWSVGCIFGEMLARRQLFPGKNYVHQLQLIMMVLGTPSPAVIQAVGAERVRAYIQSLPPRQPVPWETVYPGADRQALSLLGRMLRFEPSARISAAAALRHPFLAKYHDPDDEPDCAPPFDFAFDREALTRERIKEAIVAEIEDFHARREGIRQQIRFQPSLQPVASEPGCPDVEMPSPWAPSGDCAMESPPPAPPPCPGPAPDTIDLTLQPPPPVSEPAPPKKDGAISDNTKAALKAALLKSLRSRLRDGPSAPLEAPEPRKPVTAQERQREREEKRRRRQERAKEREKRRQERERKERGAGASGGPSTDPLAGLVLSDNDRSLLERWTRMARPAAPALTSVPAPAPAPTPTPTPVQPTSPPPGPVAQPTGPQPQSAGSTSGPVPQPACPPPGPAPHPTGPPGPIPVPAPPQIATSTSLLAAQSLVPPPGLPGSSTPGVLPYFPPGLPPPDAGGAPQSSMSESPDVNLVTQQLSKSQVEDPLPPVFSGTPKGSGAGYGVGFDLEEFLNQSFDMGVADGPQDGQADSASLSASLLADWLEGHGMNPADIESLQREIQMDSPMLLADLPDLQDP

[8] = viability loss in pontine glioma line – cell-based, SU-DIPG-XIII, MIPE4.0, CellTiter-Glo, qHTS, dose response (AID 1347061; cut-off not given, nearly all actives have AC50 up to about 37 µM;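 further: cells exposed to compound for 48 hours before readout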); details: CellTiter-Glo ATP luminescence
[9] = viability loss in pontine glioma line – cell-based, JHH-DIPG-1, MIPE4.0, CellTiter-Glo, qHTS, dose response (AID 1347062; cut-off not given, nearly all actives have AC50 up to about 27 µM); details: JHH-DIPG-1 viability, CellTiter-Glo ATP luminescence
[10] = compounds altering viability of human ES cells (AID 493140; call rule not given here;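 further: cells exposed to compounds for four days before counting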); details: human embryonic stem cell survival screen; stronger effect = higher value
[11] = stronger effect = lower value, cell number ratio, induced over uninduced
[12] = measured here: relative caspase fold change +Dox/-Dox
[13] = measured here: total cells with miR-34 induction, stronger effect = lower value
[14] = measured here: total cells without miR-34 induction
[15] = MELAS cybrid survival, CellTiter-Glo 48 h, stronger effect = higher value
[16] = Rieske KO mouse fibroblast survival, CellTiter-Glo 72 h

C[C@@H]1C(=O)O[C@H]2C[C@@]34[C@H]5C[C@@H](C(C)(C)C)[C@]36[C@@H](OC(=O)[C@@H]6O)O[C@@]4(C(=O)O5)[C@]21O
parasite load remaining [1]: 48.8% (inactive) | viability [1]: 110% | inhibition [2]: 0.379% (inactive) | fold change [3, 11]: 0.95 (inactive) | fold change [3, 12]: 1.75 | cell count [3, 13]: 10300 | cell count [3, 14]: 10800 | z-score [4, 15]: 0.0275 (inactive) | z-score [4, 16]: -1.08 | z-score [5]: 0.435 (inactive)

C=C1CC[C@H](O)C/C1=C/C=C1\CCC[C@]2(C)[C@@H]([C@H](C)/C=C/[C@H](C)C(C)C)CC[C@@H]12
parasite load remaining [1]: 50.6% (inactive) | viability [1]: 130% | inhibition [2]: 12.3% (inactive) | fold change [3, 11]: 0.934 (inactive) | fold change [3, 12]: 1.53 | cell count [3, 13]: 7580 | cell count [3, 14]: 8110 | remaining NAD [6]: 10 nM (inactive) | luciferase signal [7]: 144 AU (inactive)

O=C(O)c1cc2cc(Cc3cccnc3)ccc2o1
parasite load remaining [1]: 124% (inactive) | viability [1]: 73.4% | inhibition [2]: 4.63% (inactive) | fold change [3, 11]: 0.956 (inactive) and 0.926 (inactive) | fold change [3, 12]: 0.671 and 1.19 | cell count [3, 13]: 10100 and 5310 | cell count [3, 14]: 10600 and 5730 | z-score [5]: 0.16 (inactive)

CN[C@@H]1[C@@H](O[C@H]2O[C@H](CO)[C@@H](N)[C@H](O)[C@H]2O)O[C@H]2C[C@@H](N)[C@@H](O[C@H]3[C@H](O)[C@@H](O)[C@H](N)C[C@@H]3N)O[C@@H]2[C@@H]1O
parasite load remaining [1]: 21.5% (inactive) | viability [1]: 69% | inhibition [2]: 3.92% (inactive) | fold change [3, 11]: 0.906 (inactive) | fold change [3, 12]: 1.04 | cell count [3, 13]: 9860 | cell count [3, 14]: 10900 | z-score [4, 15]: 0.598 (inactive) | z-score [4, 16]: 0.317 | remaining NAD [6]: 10 nM (inactive) | luciferase signal [7]: 28 AU (inactive) | z-score [5]: 0.86 (inactive)

CO[C@H]1C[C@H](O[C@H]2[C@H](C)[C@@H](O[C@@H]3O[C@H](C)C[C@H](N(C)C)[C@H]3O)[C@@H](C)C[C@@]3(CO3)C(=O)[C@H](C)[C@@H](O)[C@@H](C)[C@@H](C)OC(=O)[C@@H]2C)O[C@@H](C)[C@@H]1O
parasite load remaining [1]: 43.4% (inactive) | viability [1]: 44.8% | inhibition [2]: -12.7% (inactive) | fold change [3, 11]: 0.882 (inactive) | fold change [3, 12]: 0.459 | cell count [3, 13]: 8150 | cell count [3, 14]: 9240 | remaining NAD [6]: 10 nM (inactive) | luciferase signal [7]: 32 AU (inactive)

CN(C)CCCO[C@@H]1[C@H]2OC(C)(C)O[C@H]2O[C@@H]1[C@H](O)CO
parasite load remaining [1]: 63.5% (inactive) | viability [1]: 92.5% | inhibition [2]: 8.75% (inactive) | fold change [3, 11]: 0.9 (inactive) | fold change [3, 12]: 1.16 | cell count [3, 13]: 9050 | cell count [3, 14]: 10100 | z-score [4, 15]: 0.565 (inactive) | z-score [4, 16]: -0.271 | luciferase signal [7]: 44 AU (inactive)

CO/N=C(\C(=O)N[C@@H]1C(=O)N2C(C(=O)OCOC(=O)C(C)(C)C)=C(/C=C\c3scnc3C)CS[C@H]12)c1csc(N)n1
inhibition [2]: -4.41% (inactive) | outcome [8]: inactive | outcome [9]: inactive | remaining NAD [6]: 10 nM (inactive)

COc1ccc(-c2cc(=O)c3c(O)c(OC)c(OC)cc3o2)cc1O
inhibition [2]: 3.27% (inactive) | fold change [3, 11]: 1.03 (inactive) | fold change [3, 12]: 0.681 | cell count [3, 13]: 5880 | cell count [3, 14]: 5680 | z-score [5]: 0.86 (inactive)

CO/N=C(\C(=O)N[C@@H]1C(=O)N2C(C(=O)O)=C(COC(N)=O)CS[C@H]12)c1ccco1
parasite load remaining [1]: 120% (inactive) | viability [1]: 107% | inhibition [2]: -1.88% (inactive) | fold change [3, 11]: 0.899 (inactive) | fold change [3, 12]: 1.25 | cell count [3, 13]: 8800 | cell count [3, 14]: 9790 | z-score [4, 15]: -0.736 (inactive) | z-score [4, 16]: -1.31 | remaining NAD [6]: 10 nM (inactive) | luciferase signal [7]: 48 AU (inactive)

CC(=O)O[C@H]1C(=O)[C@@]2(C)[C@H]([C@H](OC(=O)c3ccccc3)[C@]3(O)C[C@H](OC(=O)[C@H](O)[C@@H](NC(=O)c4ccccc4)c4ccccc4)C(C)=C1C3(C)C)[C@]1(OC(C)=O)CO[C@@H]1C[C@@H]2O
parasite load remaining [1]: 52.9% (inactive) and 35% (inactive) | viability [1]: 43.2% and 79% | inhibition [2]: 17.9% (inactive) | fold change [3, 11]: 0.873 (inactive) and 1.02 (inactive) | fold change [3, 12]: 1.16 and 1.19 | cell count [3, 13]: 1550 and 2180 | cell count [3, 14]: 1780 and 2140 | z-score [4, 15]: -1.19 (inactive) and -2.08 (inactive) | z-score [4, 16]: 0.25 and 0.578 | remaining NAD [6]: 10 nM (inactive) | luciferase signal [7]: 36 AU (inactive) | z-score [5]: -0.295 (inactive)

CN1[C@@H]2CC[C@H]1CC(OC(=O)[C@H](CO)c1ccccc1)C2 (stereo partly specified)
parasite load remaining [1]: 60.1% (inactive) | viability [1]: 43.8% | inhibition [2]: -17.7% (inactive) | fold change [3, 11]: 0.891 (inactive) | fold change [3, 12]: 1.14 | cell count [3, 13]: 8370 | cell count [3, 14]: 9390 | z-score [4, 15]: -0.995 (inactive) | z-score [4, 16]: -0.351 | remaining NAD [6]: 10 nM (inactive) | luciferase signal [7]: 144 AU (inactive)

NCC[C@H](O)C(=O)N[C@@H]1C[C@H](N)[C@@H](O[C@H]2O[C@H](CN)[C@@H](O)[C@H](O)[C@H]2O)[C@H](O)[C@H]1O[C@H]1O[C@H](CO)[C@@H](O)[C@H](N)[C@H]1O
parasite load remaining [1]: 126% (inactive) | viability [1]: 113% | inhibition [2]: -15.3% (inactive) | fold change [3, 11]: 0.816 (inactive) | fold change [3, 12]: 1.79 | cell count [3, 13]: 8210 | cell count [3, 14]: 10100 | z-score [4, 15]: -0.451 (inactive) | z-score [4, 16]: -0.0793 | remaining NAD [6]: 10 nM (inactive) | luciferase signal [7]: 60 AU (inactive)

CCCCC[C@@H](O)[C@H]1C(=O)O[C@H](C)[C@@H](O)/C=C/C=C/C=C/C=C/C=C(\C)[C@@H](O)C[C@H](O)C[C@H](O)C[C@H](O)C[C@H](O)C[C@H](O)C[C@@H]1O
inhibition [2]: 6.12% (inactive) | fold change [3, 11]: 1.04 (inactive) | fold change [3, 12]: 1.06 | cell count [3, 13]: 6150 | cell count [3, 14]: 5900 | luciferase signal [7]: 72 AU (inactive)

C[N+](C)(C)CCOP(=O)([O-])OP(=O)(O)OC[C@H]1O[C@@H](n2ccc(N)nc2=O)[C@H](O)[C@@H]1O
inhibition [2]: -4.56% (inactive) | remaining NAD [6]: 10 nM (inactive) | luciferase signal [7]: 76 AU (inactive)

C[C@@H]1O[C@@H](O[C@H]2[C@H](Oc3cc(O)c4c(c3)O[C@H](c3ccc(O)cc3)CC4=O)O[C@H](CO)[C@@H](O)[C@@H]2O)[C@H](O)[C@H](O)[C@H]1O
survival [10]: 7.67 (inactive) | parasite load remaining [1]: 153% (inactive) and 66.6% (inactive) | viability [1]: 111% and 77.6% | inhibition [2]: 4.72% (inactive) | fold change [3, 11]: 0.866 (inactive) | fold change [3, 12]: 1.55 | cell count [3, 13]: 9380 | cell count [3, 14]: 10800 | luciferase signal [7]: 60 AU (inactive)
